Screens: PubChem, several laboratories
eIF4E-4G inh = eIF4E–eIF4G protein interaction inhibitors, primary screen, biochemical, uHTS, TR-FRET, eIF4GI fragment | 220,000 tested, 0.37% active | Eukaryotic translation initiation factor 4E (Mus musculus) + Eukaryotic translation … | TR-FRET eIF4E-eIF4GI(517-606) binding, 2 h | AID 782, 2007 | inhibition, % at 21.7 µM;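 active = inhibition above about 30%, limit read from the data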
eIF4H inh = human eIF4H binding inhibitors, primary screen, translation initiation inhibitor project, biochemical, uHTS, fluorescence polarization; eIF4H fluorescence polarization binding assay; Eukaryotic translation initiation factor 4H (Homo sapiens), Q15056; 290,000 tested, 0.94% active; inhibition, % at 35 µM;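 note: calls also rest on retests at 20 µM and on dose response follow-up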
PERK inh = block of dimerizer-induced PERK translation repression, primary screen, PERK inhibitor project, CHO PERK-DD cells, SEAP luminescence, HTS; Eukaryotic translation initiation factor 2-alpha kinase 3 (Homo sapiens), Q9NZJ5; CHO PERK-DD fusion, SEAP luminescence translation reporter; inhibition, % at 5.6 µM; 220,000 tested, 0.17% active;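 active = inhibition above the mean inhibition of all tested compounds plus 3 SD, set separately per screening campaign, cut at about 2.9% in these data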;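 note: PERK kinase domain activated by AP20187 dimerizer at 100 nM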
PABP1 MLLE inh = inhibitors of PABP1 MLLE–PAM2 peptide binding, primary screen, biochemical, fluorescence polarization, FITC-PAM2, GST-MLLE. Polyadenylate-binding protein 1 (Homo sapiens), P11940. inhibition, % at 20 µM. 360,000 tested, 0.36% active; in the data active = inhibition above about 35%, passing the limit was not always enough
PABP FP inh = PABP poly(A) RNA binding inhibitors, primary screen, biochemical, fluorescence polarization, uHTS; Polyadenylate-binding protein 1 (Homo sapiens), P11940; AID 2014, 2009; inhibition, % at 35 µM; 290,000 tested, 1% active;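 note: calls also rest on retests at 20 µM and on dose response follow-up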
Of the large screens only hits and unclear results are named; the others gave an inactive call; [ ] = dose if it differs, or a comment. Shown are actives, neighbours in structure and some others; about 1.6% of the full set was active somewhere. Unless noted, the rule behind the calls is not given here.

C(=Nc1ccccc1)c1ccc[nH]1	none (no result: eIF4E-4G inh, eIF4H inh, PERK inh, PABP FP inh)
NC(COCc1ccccc1)c1csc(Nc2ccc(S(N)(=O)=O)cc2)n1 (stereo unspecified)	none (no result: eIF4E-4G inh, eIF4H inh, PERK inh, PABP FP inh)
COCCn1c(C)cc(C(=O)COc2ccc(C)nc2[N+](=O)[O-])c1C	eIF4H inh 115
Cc1ccc(/C=C2/NC(=O)N(Cc3ccc(Br)cc3)C2=O)o1	none
CCCCCn1c(=O)c(C(=O)c2ccccc2)nc2ccccc21	PABP FP inh 65
CC(/C=C/c1ccco1)=N\NC(=O)CNc1cccc(C)c1	eIF4H inh 95, PABP FP inh 2.2
Cn1c(N2CCCCC2)cc(=O)n(C)c1=O	none
CCCc1n(CC(O)COC2CCCCC2)c2ccccc2[n+]1C (stereo unspecified)	PABP FP inh 72
C[C@@H](NC(=O)c1ncn2c1c(=O)[nH]c1cccnc12)c1ccccc1	none (no result: eIF4E-4G inh, eIF4H inh, PERK inh, PABP FP inh)
CC(C)NC(=O)C1CCN(Cc2cccc(Oc3ccccc3)c2)CC1	eIF4H inh 90.3, PABP FP inh 68.9 (no result: eIF4E-4G inh, PERK inh)
COC(=O)CC1=C(C(=O)OC)C(c2cccc(OCC(N)=O)c2)C(C#N)=C(N)O1 (stereo unspecified)	none
CCCN(Cc1cc2cc(C)ccc2[nH]c1=O)C(=O)c1cccc(OC)c1	none
O=c1oc2ccccc2c2oc3cc(O)c(O)cc3c12	eIF4H inh 101, PABP FP inh 80
C#CCOCCOCCOCCNc1nc(N2CCN(C(=O)C([C@@H](C)CC)n3cc(C(N)CO)nn3)CC2)nc(N2CCN(C(=O)[C@H](CCC(=O)O)n3cc(C(N)CC(C)C)nn3)CC2)n1 (stereo partly specified)	none
O=C(Nc1nnc(-c2cccs2)s1)C1CC1	none
Cc1c(NC(=S)NC(=O)CSc2ccc(Cl)cc2)cccc1C(=O)O	PABP1 MLLE inh 40.5 (no result: eIF4E-4G inh, PERK inh)
Cc1cscc(C)c1=S	PABP1 MLLE inh 38 (no result: eIF4E-4G inh, eIF4H inh, PERK inh, PABP FP inh)
O=C(CSc1nc(-c2ccccc2)nc2c1Cc1ccccc1O2)Nc1ccc(C(=O)O)cc1	eIF4E-4G inh 60
COc1cc(/C=C/C(=O)O)cc(Br)c1O	none
Oc1cccc(/C=N/NC(=S)Nc2cccnc2)c1O	none
O=C(Nc1ccccc1N1CCOCC1)c1cc(-c2ccco2)nc2ccccc12	eIF4H inh 82
CCCc1nc2sc3c(SCC(=O)NCc4ccco4)ncnc3c2c2c1CCC2	eIF4H inh 78, PABP FP inh 58
CCOC(=O)c1ccc[n+](CC(=O)c2ccccc2)c1	eIF4H inh 59.0, PABP FP inh 13.5
CC(C)c1ccc(NS(=O)(=O)c2ccc3c(c2)NC(=O)CO3)cc1	none (no result: eIF4E-4G inh, PERK inh)
O=C(CSc1nc(-c2ccc(F)cc2)nc2c1Cc1ccccc1O2)Nc1ccc(C(=O)O)cc1	eIF4E-4G inh 62
COc1ccc(N2Cc3cccc(C(=O)N4CCN(C(=O)c5ccco5)CC4)c3C2=O)cc1	eIF4H inh 93, PABP FP inh 70
CCOC(=O)Cc1cc(=O)n(-c2nc3ccccc3s2)[nH]1	eIF4H inh 70, PABP FP inh 68
O=C(Cc1cccs1)NNC(=O)c1ccc(F)cc1	eIF4H inh inconclusive, PABP FP inh 54.8
S=C(Nc1ccc2c(c1)OCO2)Nc1ccc2c(c1)OCO2	eIF4H inh 112, PABP FP inh active
CC1CCc2c(sc3ncnc(N4CCOCC4)c23)C1 (stereo unspecified)	none
O=c1c2ccccc2[nH]c(=S)n1CC1CCCO1 (stereo unspecified)	none (no result: eIF4E-4G inh, eIF4H inh, PABP FP inh)
COCCCn1c(=N)c(C(=O)NCc2ccc3c(c2)OCO3)cc2c(=O)n3ccccc3nc21	none
Cc1ccc(CN2CC(N3CCN(c4ccccn4)CC3)CS2(=O)=O)cc1 (stereo unspecified)	none (no result: eIF4E-4G inh, eIF4H inh, PERK inh, PABP FP inh)
O=C(/C=C\c1ccco1)c1ccc(NC(=O)c2ccco2)cc1	eIF4H inh inconclusive, PABP FP inh 53
COc1ccc(OC)c(N2C(=O)[C@@H]3C(c4ccccc4Cl)=NO[C@@H]3C2=O)c1	eIF4H inh 81, PABP FP inh 61
COc1ccc(NC(=O)c2ccc(F)cc2)cc1S(=O)(=O)Nc1cc(C)ccc1Br	none
CCOC(=O)C1CCN(C(=O)Nc2ccc3nc(-c4ccco4)c(-c4ccco4)nc3c2)CC1	eIF4E-4G inh 43.9[fluorescence artefact?], eIF4H inh inconclusive
CCOC(=O)c1nn(-c2ccccc2C)c(=O)c2c(N)scc12	none
Cc1ccc(C)n1-c1cc(S(=O)(=O)N2CCOCC2)ccc1N1CCCC1	eIF4H inh 92, PABP FP inh 106
CCc1cc(=O)oc2cc(C)c(CN3CCCC(C)C3)c(O)c12 (stereo unspecified)	eIF4H inh 63, PABP FP inh 63
COc1cc2c(-c3ccc(O)cc3)nc3c(c(C)nn3-c3ccccc3)c2cc1OC	eIF4E-4G inh 39
O=C(O)CCC(=O)N1N=C(c2ccco2)CC1c1ccco1 (stereo unspecified)	none (no result: eIF4E-4G inh, PERK inh)
COc1ccc(NC(=S)Nc2cccc3cnccc23)cc1	PABP FP inh active
Cc1onc(-c2ccccc2)c1C(=O)NC(=S)NNC(=O)c1ccncc1	PABP1 MLLE inh 41.6
CC(=O)Nc1ccc(NC(=S)NC(=O)c2ccc([N+](=O)[O-])cc2)cc1	PABP1 MLLE inh 40.2
O=C1CCCC2=C1C(c1ccc(O)c(O)c1)Nc1ccc3ncccc3c12 (stereo unspecified)	eIF4H inh 74, PABP FP inh active
O=c1c2ccccc2nc(/C=C/c2cccnc2)n1Cc1ccccc1	eIF4E-4G inh 91.8
CCC(C(=O)OCC(=O)Nc1cc(OC)ccc1OC)c1ccccc1 (stereo unspecified)	PABP FP inh 50.4
CC(C)c1ccc(CNC(=O)C(=O)Nc2nccs2)cc1	none
CCOC(=O)c1cc2c(=O)n3ccccc3nc2n(Cc2ccco2)c1=NC(=O)c1ccccc1OC	eIF4H inh 51
CCn1c(SCC(=O)OC)nc2sc3c(c2c1=O)CCC3	eIF4H inh 72
Nc1c(C(=O)O)ccc2c1C(=O)c1ccccc1C2=O	none
Cc1ccc(NC(=O)CC2SC3=NCCN3C2=O)cc1 (stereo unspecified)	PABP1 MLLE inh 43.8
O=C(COc1ncnc2ccc(Br)cc12)N1CCOCC1	eIF4H inh 1.0, PABP FP inh 66.3
Cn1nnc(NC(=O)c2ccc([N+](=O)[O-])cc2Cl)n1	none
COc1cccc(C(=O)NCC(c2cccs2)N2CCc3ccccc32)c1 (stereo unspecified)	none (no result: eIF4E-4G inh, eIF4H inh, PERK inh, PABP FP inh)
O=C(CSc1ccc2c(c1)OCCO2)NCCc1ccc(Cl)cc1Cl	PABP1 MLLE inh 40
CC(=C\c1ccccc1)/C=C1/SC(=S)N(CCCC(=O)O)C1=O	none (no result: eIF4E-4G inh, PERK inh)
COCCCN1CN(Cc2ccccc2)CNC1=S	eIF4H inh 0.6
NC(=O)C(c1cccc(Cl)c1)c1ncc(C(F)(F)F)cc1Cl (stereo unspecified)	none
O=P(NC1CCCCC1)(c1ccccc1)c1ccccc1	none (no result: eIF4E-4G inh, eIF4H inh, PERK inh, PABP FP inh)
COc1ccccc1C(=O)NCCNc1nc2cc(C)cc(C)c2cc1C#N	none (no result: eIF4E-4G inh, PERK inh)
COC(=O)C1=C(C)N(Cc2ccccc2)C(=O)N[C@H]1c1ccco1	none (no result: eIF4E-4G inh, eIF4H inh, PERK inh, PABP FP inh)
CCOc1cccc(CNn2cnnc2)c1OCc1ccccc1	none
COC(=O)CNC(c1ccccc1Cl)c1cc(Br)ccc1NS(=O)(=O)c1ccc(C)cc1 (stereo unspecified)	eIF4H inh active
CCOC(=O)c1cc(-c2ccc(OC)cc2)nc2c1c(C)nn2CCC(N)=S	PABP1 MLLE inh 35
